# Several values for one entry are separate records, joined by “and”; a condition that tells them apart may be missing. Equal entries are not always repeated. Records with an inconclusive call do not appear. Unmarked numbers belong to inactive results. Activity calls are given as the source filed them. Calls follow the shape of the dose curve; as a rule, active = well fitted curve in the direction sought with a large enough effect; inconclusive = small, poorly fitted or top-dose-only effect, or another doubt; inactive = no such curve, though single readings can be large; an effect the other way counts as inactive or inconclusive.
# Experiments:
# [1] = target: Cellular tumor antigen p53 (Homo sapiens) (UniProt P04637); assay: Primary qHTS for small molecule compounds that upregulate eGFP-tagged delta133p53alpha (in N-terminal) cells. (AID 2060322); settings: NCI-H358 eGFP-delta133p53alpha fluorescence, 24 h; activation: active compounds read high; also: nearly all actives have a fitted effect of over 75% in size; also: potency is read from the fitted curve at half-maximal effect;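 as to activation: series mostly up to about 56 µM; 0% = DMSO vehicle and 100% = reference activator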
# In short: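 NCI-H358 cells pre-induced 24 h with 10 ng/ml doxycycline to express N-terminal eGFP-delta133p53alpha, then dosed 24 h at 37C without doxycycline; fixed, Hoechst-stained, GFP intensity by laser scanning cytometry, normalized to DMSO (0%) and 57.5 uM 5-azacytidine (100%).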
# [2] = target: Aldehyde dehydrogenase, mitochondrial (Homo sapiens) (UniProt P05091); assay: qHTS for Inhibitors of the Aldehyde Dehydrogenase Family (ALDH2) Primary screen (AID 2061308);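 also: plate controls were vehicle for no effect and reference inhibitor for full effect; nearly all actives have a fitted effect of over 55% in size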
# [3] = target: Retinaldehyde dehydrogenase 3 (Homo sapiens) (UniProt P47895); assay: qHTS for Inhibitors of the Aldehyde Dehydrogenase Family (ALDH1A3) Primary screen (AID 2061315);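 also: plate controls were DMSO vehicle for no effect and reference inhibitor for full effect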
# [4] = BET inhibitor-based combinations targeting novel dependencies in MECOM-rearranged (r) AML: SET-2 cell line (AID 2202231); settings: SET-2 AML cells viability, CellTiter-Glo luminescence, 48 h; viability: active compounds read low, concentration not given here; also: nearly all actives have a fitted effect of over 35% in size; also: potency is read from the fitted curve at half-maximal effect;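 as to viability: plate controls were DMSO treated cells for no effect and wells without cells for full effect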
# In short: (§1)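 AML cell lines seeded at 500 cells/well, treated with 11-point dose curves for 48 h. Viability by CellTiter-Glo luminescence, normalised to DMSO and empty wells; activity expressed as AUC and per-cell-line Z-transformed AUC.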
# [5] = BET inhibitor-based combinations targeting novel dependencies in MECOM-rearranged (r) AML: HNT-34 cell line (AID 2202234); also: nearly all actives have a fitted effect of over 35% in size; also: potency is read from the fitted curve at half-maximal effect
# In short: (§2)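 Cells at 500/well were exposed for 48 hr to MIPE v5.0 drugs as 11-point dose curves. Viability was read by CellTiter-Glo luminescence and normalized to DMSO and empty-well controls. Activity was expressed as AUC and per-cell-line Z-AUC.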
# [6] = BET inhibitor-based combinations targeting novel dependencies in MECOM-rearranged (r) AML: MV-4-11 cell line (AID 2202233); also: nearly all actives have a fitted effect of over 45% in size; also: potency is read from the fitted curve at half-maximal effect
# In short: as §2
# [7] = BET inhibitor-based combinations targeting novel dependencies in MECOM-rearranged (r) AML: AML-191 cell line (AID 2202236; also: nearly all actives have a fitted effect of over 35% in size; also: potency is read from the fitted curve at half-maximal effect)
# In short: as §1
# [8] = BET inhibitor-based combinations targeting novel dependencies in MECOM-rearranged (r) AML: AML-194 cell line (AID 2202237; also: nearly all actives have a fitted effect of over 40% in size; also: potency is read from the fitted curve at half-maximal effect)
# In short: as §1
# [9] = BET inhibitor-based combinations targeting novel dependencies in MECOM-rearranged (r) AML: UCSD-AML1 cell line (AID 2202235); also: nearly all actives have a fitted effect of over 40% in size; also: potency is read from the fitted curve at half-maximal effect
# In short: as §2
# [10] = BET inhibitor-based combinations targeting novel dependencies in MECOM-rearranged (r) AML: OCI-AML3 cell line (AID 2202232); settings: Potency: OCI-AML3 viability; also: nearly all actives have a fitted effect of over 35% in size; also: potency is read from the fitted curve at half-maximal effect
# In short: as §1
# Sequence of Cellular tumor antigen p53 (Homo sapiens) (P04637 whole entry, looked up): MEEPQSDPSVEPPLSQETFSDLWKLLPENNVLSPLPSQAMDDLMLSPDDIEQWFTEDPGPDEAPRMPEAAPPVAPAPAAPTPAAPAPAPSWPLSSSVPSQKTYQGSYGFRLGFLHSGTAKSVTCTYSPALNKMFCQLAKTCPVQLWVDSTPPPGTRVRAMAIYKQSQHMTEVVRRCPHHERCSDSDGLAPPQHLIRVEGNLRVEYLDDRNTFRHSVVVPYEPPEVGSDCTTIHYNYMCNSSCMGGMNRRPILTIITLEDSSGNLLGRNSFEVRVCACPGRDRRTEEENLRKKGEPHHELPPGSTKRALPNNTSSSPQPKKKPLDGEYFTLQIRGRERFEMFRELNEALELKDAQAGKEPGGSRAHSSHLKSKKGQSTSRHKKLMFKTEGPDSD
Structure (SMILES),activation [1],Potency [2],Potency [3],viability [4] [%],Potency [5],Potency [6],Potency [7],Potency [8],Potency [9],Potency [1],Potency [4],Potency [10]
Cn1cnc2c(F)c(Nc3ccc(Br)cc3F)c(C(=O)NOCCO)cc21,64.2% and -20.5%,inactive,inactive,26.2,0.0235 µM (active),,,,,,,
CC1CCN(c2cc(N3CCN(C)CC3)ccc2NC(=O)c2cc(C#N)c[nH]2)CC1,4.19% and 20.5%,inactive,inactive,116,26.3 µM (active),8.33 µM (active),20.9 µM (active),23.5 µM (active),,,,
Cn1cc(-c2c[nH]c3ncnc(N4CCOCC4)c23)cn1,-7.14%,inactive,inactive,112,,11.8 µM (active),20.9 µM (active),inactive,inactive,,,
CN(C)CCOc1cc(-c2cn[nH]c2)ccc1NC(=O)C1COc2ccccc2O1 (stereo not drawn),-38.5% and -11.6%,inactive,inactive,92.6,inactive,,5.9 µM (active),,inactive,,,
N#Cc1ccnc(N2C(=O)CC[C@H]2C(=O)N(c2cncc(F)c2)[C@H](C(=O)NC2CC(F)(F)C2)c2ccccc2Cl)c1,-19.7% and -8.38%,inactive,inactive,105,inactive,inactive,,inactive,,,,
N#Cc1ccc(C2CCCc3cncn32)cc1 (stereo not drawn),-5%,inactive,inactive,109,inactive,inactive,,inactive,inactive,,,
O=C(O)CCCc1c[nH]c2ccccc12,-8.68% and -9%,inactive,inactive,116,inactive,,inactive,inactive,inactive,,,
COc1cc2c(N3CCN(C(=O)Nc4ccc(OC(C)C)cc4)CC3)ncnc2cc1OCCCN1CCCCC1,54% and 21.4%,inactive,inactive,95.3,,0.59 µM (active),,23.5 µM (active),16.6 µM (active),,,
Cn1nccc1Nc1nccc(-c2ccn([C@H](CO)c3ccc(Cl)c(F)c3)c(=O)c2)n1,-22.3%,inactive,inactive,72.4,,16.6 µM (active),,,16.6 µM (active),,,
NCCOc1cc(C(=O)Nc2cc(OCCN)c3ccccc3n2)nc(C(=O)Nc2cc(OCCN)c3ccccc3n2)c1,,inactive,inactive,78,,16.6 µM (active),inactive,,,0.193 µM (active),,
O=C(O)c1ccc(CCCc2ccc(OCCc3ccc(F)cc3)cc2)o1,-3.57%,inactive,inactive,,inactive,,inactive,inactive,inactive,,20.9 µM (active),
Cc1ncc(Cl)cc1NCc1ccc(C(=O)NC(CC2CCCC2)C(=O)NC2CC2)s1 (stereo not drawn),3%,inactive,inactive,107,,18.6 µM (active),5.9 µM (active),,0.833 µM (active),,,
Cc1[nH]c(/C=C2\C(=O)Nc3ccc(F)cc32)c(C)c1C(=O)NCCN1CCCC1,,inactive,inactive,,3.62 µM (active),0.0323 µM (active),6.45 µM (active),7.23 µM (active),8.11 µM (active),2.69 µM (active),,8.11 µM (active)
Cc1nn(Cc2ccccc2Cl)c(C)c1CN(C)CC(O)COc1ccc(Cl)cc1 (stereo not drawn),32.2%,inactive,inactive,,20.9 µM (active),20.9 µM (active),23.5 µM (active),,inactive,,,16.6 µM (active)
Cc1c(NC(=O)c2ccc(C(C)(C)C)cc2)cccc1-c1cn(C)c(=O)c(Nc2ccc(C(=O)N3CCOCC3)cc2)n1,63.1% and -9.82%,inactive,inactive,,,,,inactive,inactive,,16.6 µM (active),
CC1(C)CC(=O)c2c(C(F)(F)F)nn(-c3ccc(C(N)=O)c(NC4CCC(O)CC4)c3)c2C1 (stereo not drawn),11.9% and -1.67%,inactive,inactive,,0.0934 µM (active),0.0372 µM (active),,,0.105 µM (active),,,0.0742 µM (active)
CCc1cc(C(N)=O)ccc1-n1nc(C(C)C)c2c(-n3cnc(-c4cnn(C)c4)c3)ccnc21,4.33%,inactive,inactive,,1.32 µM (active),0.662 µM (active),1.66 µM (active),1.48 µM (active),1.86 µM (active),,,1.86 µM (active)
CC(C)(O)CC(=O)NCCn1ccc2ncnc(Nc3ccc(Oc4cccc(C(F)(F)F)c4)c(Cl)c3)c21,,inactive,inactive,,14.8 µM (active),13.2 µM (active),16.6 µM (active),,14.8 µM (active),24.3 µM (active),,16.6 µM (active)

Structure (SMILES),activation [1],Potency [2],Potency [3],viability [4] [%],Potency [5],Potency [6],Potency [7],Potency [8],Potency [9],Potency [1],Potency [4],Potency [10]
CCCCOC(=O)NS(=O)(=O)c1sc(CC(C)C)cc1-c1ccc(Cn2ccnc2)cc1,6.25%,inactive,inactive,80.2,,,,inactive,inactive,,,
CN(C)c1ccc(C2Nc3ccc4ccccc4c3C3=C2C(=O)CC(C)(C)C3)cc1Br (stereo not drawn),5.76% and 26.3%,inactive,inactive,107,,,inactive,,inactive,,,
Oc1ccc([C@@H]2Oc3ccc(O)cc3[C@@H]3CCC[C@@H]32)cc1,23.4%,inactive,inactive,,9.34 µM (active),13.2 µM (active),5.9 µM (active),7.42 µM (active),5.9 µM (active),,,16.6 µM (active)
COc1cc2c(Oc3ccc4[nH]c(C)cc4c3F)ncnc2cc1OCCCN1CCCC1,,inactive,inactive,,11.8 µM (active),18.6 µM (active),20.9 µM (active),10.5 µM (active),16.6 µM (active),24.3 µM (active) and 23.9 µM (active),,13.2 µM (active)
Nc1nccc(Oc2ccc(NC(=O)c3c[nH]cc(-c4ccc(F)cc4)c3=O)cc2F)c1Cl,,inactive,inactive,,18.6 µM (active),0.0372 µM (active),,,,43.2 µM (active) and 30.1 µM (active),,20.9 µM (active)
CS(=O)(=O)CCNCc1ccc(-c2ccc3ncnc(Nc4ccc(OCc5cccc(F)c5)c(Cl)c4)c3c2)o1,,inactive,inactive,,3.72 µM (active),18.6 µM (active),26.3 µM (active),,inactive,26.9 µM (active),,23.5 µM (active)
C=C1C[C@@]2(O)O[C@@]3(C[C@H]2C(C)C)[C@@H](C)CC[C@@H]13,3.34%,inactive,inactive,,inactive,inactive,inactive,inactive,inactive,,,inactive
O=C(C1CC1)N1CC[C@@H](Cc2n[nH]c(=O)n2-c2ccc(-c3ccc4occc4c3)cc2)C1,-2.33% and -15.1%,inactive,inactive,95.8,,,inactive,inactive,inactive,,,
Nc1ncnc2c1c(COc1cccc(Cl)c1)nn2C1CCOCC1,15.2%,inactive,inactive,99.8,,,inactive,,,,,
CC(=O)Nc1ccc(C(=O)Nc2ccccc2N)cc1,3% and -4.47%,inactive,inactive,,11.8 µM (active),5.9 µM (active),18.6 µM (active),18.6 µM (active),10.5 µM (active),,,16.6 µM (active)
O=C(Nc1ccc(-c2ccnc(Nc3ccc(N4CCOCC4)cc3)n2)cc1)C1CCCN1 (stereo not drawn),-5.36%,inactive,inactive,,5.9 µM (active),2.35 µM (active),,,1.66 µM (active),,,16.6 µM (active)
CC1=C[C@@H]2[C@@H]([C@@H](O)C[C@@]3(C)[C@H]2C[C@@H](C)[C@]3(O)C(=O)CO)[C@@]2(C)Cc3cnn(-c4ccccc4)c3C=C12,-34.9%,inactive,inactive,,18.6 µM (active),18.6 µM (active),,,,,,18.6 µM (active)
N#CC1(c2cccc(C(=O)Nc3cc(Oc4ccc5nc(NC(=O)C6CC6)sc5n4)ccc3F)c2Cl)CC1,23.6%,inactive,inactive,82.7,,,,inactive,inactive,,,
CCc1cc2c(cc1N1CCC(N3CCOCC3)CC1)C(C)(C)c1[nH]c3cc(C#N)ccc3c1C2=O,46.2%,inactive,inactive,88.5,,,,,inactive,,,
COc1cc2c(NC3CCN(C(C)C)CC3)nc(C3CCCCC3)nc2cc1OCCCN1CCCC1,27.1% and 25.7%,inactive,inactive,,11.8 µM (active),8.33 µM (active),20.9 µM (active),14.8 µM (active),11.8 µM (active),,,18.6 µM (active)
CC1c2ccccc2CN1NC(=O)c1ccc(Cl)c(S(N)(=O)=O)c1 (stereo not drawn),6.69%,inactive,inactive,109,,,inactive,inactive,,,,
COCCOc1ccc2c(c1)ncn2-c1ccc2cccc(N3CCC(N)CC3)c2n1,,inactive,inactive,,7.42 µM (active),0.0186 µM (active),2.09 µM (active),2.35 µM (active),5.25 µM (active),16.9 µM (active),,9.34 µM (active)
CC(C)c1cc(CNc2nc(Nc3cc(C4CC4)[nH]n3)cc(N3CCN(C)CC3)n2)on1,,inactive,inactive,,0.0934 µM (active),0.0742 µM (active),0.0833 µM (active),0.0934 µM (active),0.742 µM (active),4.26 µM (active),,4.68 µM (active)

# — PubChem BioAssay (NCATS)
